{"source": "PubChem BioAssay (NCATS)", "note": "Inconclusive results are not listed. Entries that show only a call come without a potency. Calls of active or inactive are those of the source. Calls come from the whole dose curve; as a rule, active = well fitted inhibition curve with a large enough effect; inconclusive = small, poorly fitted or top-dose-only effect; inactive = flat fitted curve, though single readings scatter."}
{"target": "Calcium and integrin-binding protein 1 (Homo sapiens) (UniProt Q99828)", "sequence (Q99828 whole entry, looked up)": "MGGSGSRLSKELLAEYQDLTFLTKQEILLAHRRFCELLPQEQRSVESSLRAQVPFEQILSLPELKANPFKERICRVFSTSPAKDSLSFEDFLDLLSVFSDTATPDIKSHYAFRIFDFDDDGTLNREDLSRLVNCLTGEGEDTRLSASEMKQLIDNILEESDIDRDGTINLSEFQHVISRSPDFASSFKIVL", "assay": "Primary qHTS for Identification of Calcium Integrin Binding Protein 1 (CIB1) Competitor (AID 1508620); note: top concentration of the series differs between compounds", "conditions": "CIB1-GST / FITC-alphaIIb peptide fluorescence polarization; series mostly up to 57.7 µM", "how_it_was_run": "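Fluorescence polarization competition: GST-tagged CIB1 (1 uM final) preincubated with compound 15 min at room temperature, then FITC-labelled alphaIIb peptide (100 nM final) added. After 15 min at room temperature, polarization read at Ex 480/Em 540.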"}
{"smiles": "CO[C@H]1C(=O)[C@]2(C)[C@@H](OC)C[C@H]3OC[C@@]3(OC(C)=O)[C@H]2[C@H](OC(=O)c2ccccc2)[C@]2(O)C[C@H](OC(=O)[C@H](O)[C@@H](NC(=O)OC(C)(C)C)c3ccccc3)C(C)=C1C2(C)C", "Potency": "inactive"}
{"smiles": "CNC(=O)c1ccccc1Sc1ccc2c(C=Cc3ccccn3)n[nH]c2c1", "Potency": "inactive"}
{"smiles": "O=c1c(O)c(-c2ccc(O)cc2)oc2cc(O)cc(O)c12", "Potency": "inactive"}
{"smiles": "CCOC(CN1C(=O)[C@](CC(=O)Nc2ccc(C)cc2)(NC(=O)Nc2ccc(C)cc2)c2ccccc21)OCC", "Potency": "inactive"}
{"smiles": "COc1cc(NC(=O)c2ccc(-c3ccc(Cl)cc3)o2)cc(OC)c1", "Potency": "inactive"}
{"smiles": "NC(=O)NN=Cc1ccc([N+](=O)[O-])o1", "Potency": "inactive"}
{"smiles": "C[C@H]1[C@H](NC(=O)C(=NOC(C)(C)C(=O)O)c2csc(N)n2)C(=O)N1S(=O)(=O)O", "Potency": "inactive"}
{"smiles": "CC(C)n1cnc2c(NCCCCCCNC(=O)OC(C)(C)C)nc(NCCO)nc21", "Potency": "inactive"}
{"smiles": "CC=CC(=O)N(CC)c1ccccc1C", "Potency": "inactive"}
{"smiles": "COC(=O)N[C@H](C(=O)N1CCC[C@@H]1c1ncc(-c2ccc(-c3ccc(-c4cnc([C@@H]5CCCN5C(=O)[C@@H](NC(=O)OC)C(C)C)[nH]4)cc3)cc2)[nH]1)C(C)C", "Potency": "inactive"}
{"smiles": "CN1[C@@H]2CCC[C@@H]1CC(NC(=O)c1nn(C)c3ccccc13)C2", "note": "(some centres not stated)", "Potency": "inactive"}
{"smiles": "CN(C)Cc1cccc(N=C(c2ccccc2)c2c(O)[nH]c3cc(C(=O)N(C)C)ccc23)c1", "Potency": "inactive"}
{"smiles": "C[N+]1(C)[C@@H]2CC(OC(=O)[C@H](CO)c3ccccc3)C[C@H]1[C@H]1O[C@@H]12", "note": "(some centres not stated)", "Potency": "inactive"}
{"smiles": "CC(=O)N(C)C1(c2ccccc2)CCN(CCC[C@]2(c3ccc(Cl)c(Cl)c3)CCCN(C(=O)c3ccccc3)C2)CC1", "Potency": "inactive"}
{"smiles": "CON=C(C(=O)N[C@@H]1C(=O)N2C(C(=O)OCOC(=O)C(C)(C)C)=C(C=Cc3scnc3C)CS[C@H]12)c1csc(N)n1", "Potency": "inactive"}
{"smiles": "O=c1cc(N2CCOCC2)oc2c(-c3cccc4c3sc3ccccc34)cccc12", "Potency": "inactive"}
{"smiles": "CC(C)OC(=O)CCCC=CC[C@@H]1[C@H](C=C[C@@H](O)COc2cccc(C(F)(F)F)c2)[C@H](O)C[C@@H]1O", "Potency": "inactive"}
{"smiles": "CC(C(=O)O)c1ccc(-c2ccccc2)c(F)c1", "note": "(configuration not stated)", "Potency": "inactive"}
{"smiles": "CC(C)C(=O)Oc1ccc(CO)cc1[C@H](CCN(C(C)C)C(C)C)c1ccccc1", "Potency": "inactive"}
{"smiles": "NC(CO)(CO)CCc1ccc(Sc2cccc(OCc3ccccc3)c2)cc1Cl", "Potency": "inactive"}
{"smiles": "CO[C@@H](C(=O)N1Cc2[nH]nc(NC(=O)c3ccc(N4CCN(C)CC4)cc3)c2C1)c1ccccc1", "Potency": "inactive"}
{"smiles": "O=C(O)c1ccccc1C(=O)Nc1ccc(-c2ccccc2)cc1", "Potency": "inactive"}
{"smiles": "COc1cc(O)c2c(c1)C(=O)c1cc(C)cc(O)c1C2=O", "Potency": "inactive"}
{"smiles": "NC1=N[C@@]2(c3cc(NC(=O)c4ccc(F)cn4)ccc3F)COC[C@@H]2CS1", "Potency": "inactive"}
{"smiles": "CC(C)=CC[C@@H](O)C1=CC(=O)c2c(O)ccc(O)c2C1=O", "Potency": "inactive"}
{"smiles": "CO[C@H]1C=CC=C(C)C(=O)NC2=CC(=O)C(NCCN(C)C)=C(C[C@@H](C)C[C@H](OC)[C@@H](O)[C@@H](C)C=C(C)[C@@H]1OC(N)=O)C2=O", "Potency": "inactive"}
{"smiles": "CC1(C)O[C@H]2C[C@@H]3[C@H]4CCC5=CC(=O)C=C[C@]5(C)[C@@]4(F)[C@@H](O)C[C@]3(C)[C@]2(C(=O)CO)O1", "Potency": "inactive"}
{"smiles": "Cc1ccc(/C=N/NC(=O)c2ccccc2Oc2ccccc2)o1", "Potency": "inactive"}
{"smiles": "O=C(O)c1ccc(-c2cc3cccnc3c(-c3ccc4nonc4c3)n2)cc1", "Potency": "inactive"}
{"smiles": "CC=CC[C@@H](C)C(=O)[C@H]1C(=O)N[C@@H](C(C)C)C(=O)N(C)CC(=O)N(C)[C@@H](CC(C)C)C(=O)N[C@@H](C(C)C)C(=O)N(C)[C@@H](CC(C)C)C(=O)N[C@@H](C)C(=O)N[C@H](C)C(=O)N(C)[C@@H](CC(C)C)C(=O)N(C)[C@@H](CC(C)C)C(=O)N(C)[C@@H](C(C)C)C(=O)N1C", "Potency": "inactive"}
{"smiles": "CO[C@H]1C[C@@H]2CC[C@@H](C)[C@@](O)(O2)C(=O)C(=O)N2CCCC[C@@H]2C(=O)O[C@H]([C@@H](C)C[C@@H]2CC[C@H](O)[C@H](OC)C2)CC(=O)[C@H](C)C=C(C)[C@@H](O)[C@@H](OC)C(=O)[C@H](C)C[C@H](C)C=CC=CC=C1C", "Potency": "inactive"}
{"smiles": "CC(C)(C)COc1ccc(-n2cc(C(=O)O)cn2)cc1C#N", "Potency": "inactive"}
{"smiles": "O=C(CCc1ccc(O)cc1)c1c(O)cc(O)cc1O[C@@H]1O[C@H](CO)[C@H](O)[C@H](O)[C@H]1O", "Potency": "inactive"}
{"smiles": "CCOC1OC(=O)C[C@H]1NC(=O)[C@@H]1CCCN1C(=O)[C@@H](NC(=O)c1ccc(N)c(Cl)c1)C(C)(C)C", "note": "(some centres not stated)", "Potency": "inactive"}
{"smiles": "NS(=O)(=O)c1ccc(NC2=CC(=O)c3ccccc3C2=O)cc1", "Potency": "inactive"}
{"smiles": "CN1CCN(CCOc2cc(OC3CCOCC3)c3c(Nc4c(Cl)ccc5c4OCO5)ncnc3c2)CC1", "Potency": "inactive"}
{"smiles": "CC1(C)S[C@H]2[C@H](NC(=O)[C@@H](N)c3ccc(O)cc3)C(=O)N2[C@@H]1C(=O)O", "Potency": "inactive"}
